Source: the supplement of paper PMC4723716
± gives the uncertainty stated by the source. In all, about 9,900 compounds were measured (“viability index relative to DMSO control”: median about 1, lowest 2% from about 0.85 on). What follows is part of a selection rich in the lowest values, with near analogues and random picks from the rest.

Test system: Plasmodium falciparum NF54 stage V gametocytes
Assay: viability index relative to DMSO control (fraction); higher = less gametocyte killing
Settings: 2.5 µM, incubation time: 72 h
Procedure, shortened: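 Viability index is the count of red-stained particles in a well divided by the plate mean of solvent-only wells. Particles of 20–70 µm2 were counted in one imaged field per well after one to two hours with 3 µl of 2.5 µM MitoTracker Red CMXRos and 0.13% saponin. Before staining, P. falciparum NF54 stage V gametocytes in serum-free medium (0.75% gametocytemia, 1.25% hematocrit, 10 µl, 1,536-well plates) were kept with compound at 2.5 µM for 72 hr at 37°C under low oxygen.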

[1] = library set: Broad Institute DOS
[2] = library set: Broad Institute Blood Stage

SMILES | viability index [1] | viability index [2]
COc1ccc(NC(=O)N2CC[C@@]3(CC2)CN([C@H](CO)c2c3c3ccc(OC)cc3n2C)C(=O)C2CCC2)cc1 | 0.785 ± 0.057 | 
O=C(C[C@H]1C=C[C@@H](NC(=O)c2ccncc2)[C@H](CO)O1)NCC1CC1 | 1.029 ± 0.0019 | 
C[C@H](CO)N1C[C@H](C)[C@@H](CN(C)S(=O)(=O)c2cn(C)cn2)Oc2cc(C#Cc3cccc(F)c3)ccc2S1(=O)=O | 1.05 ± 0.09 | 
C[C@H](CO)N1C[C@H](C)[C@@H](CN(C)Cc2ccc(Oc3ccccc3)cc2)Oc2c(NC(=O)CCC(F)(F)F)cccc2C1=O | 0.888 ± 0.11 | 
C[C@@H]1CN([C@@H](C)CO)C(=O)c2cc(NC(=O)CCC(F)(F)F)ccc2O[C@@H](C)CCCCO[C@@H]1CN(C)C(=O)Nc1cccc2ccccc12 | 0.734 ± 0.082 | 
COc1cccc(C#Cc2ccc([C@H]3[C@@H](C#N)N(C(=O)c4ccccn4)[C@@H]3CO)cc2)c1 | 1.098 ± 0.009 | 
CC(C)(C)[S@](=O)N1Cc2cc(C(=O)NCCc3ccncc3)nc(-c3cccc(-c4cccc(C#N)c4)c3)c2[C@@H]1CCO | 1.08 ± 0.081 | 
C[C@H](CO)N1C[C@H](C)[C@@H](CN(C)C(=O)Nc2ccc(C(F)(F)F)cc2)Oc2c(NC(=O)c3ccc(-c4nccs4)cc3)cccc2C1=O | 0.953 ± 0.018 | 
Cc1noc(C)c1S(=O)(=O)Nc1ccc2c(c1)CC(=O)N([C@@H](C)CO)C[C@@H](C)[C@@H](CN(C)Cc1ccc(Oc3ccccc3)cc1)O2 | 0.851 ± 0.12 | 
C[C@@H]1CN([C@@H](C)CO)C(=O)c2c(c3ccccc3n2C)-c2ccccc2CO[C@H]1CN(C)C(=O)[C@H]1CCCN1C | 1.08 ± 0.011 | 
COc1ccc2c3c([C@H](CO)N(C[C@]33CN(Cc4ccccc4F)C3)C(=O)Nc3ccc(F)cc3)n(C)c2c1 | 1 ± 0.091 | 
CCc1cnc(N2[C@H](C#N)[C@@H](c3ccc(-c4cccc(F)c4)cc3)[C@@H]2CO)s1 | 1.12 ± 0.11 | 
C[C@H](CO)N1C[C@H](C)[C@@H](CN(C)Cc2ccccc2)Oc2c(NC(=O)Cc3cn(C)c4ccccc34)cccc2C1=O | 0.744 ± 0.038 | 
CCCN1[C@H](CO)[C@H](c2ccc(C#Cc3ccccc3)cc2)[C@@H]1CNC1CCCC1 | 0.914 ± 0.021 | 
CN1C[C@H]2[C@@H](c3ccccc31)[C@H](CO)N2Cc1ccccc1Cl | 1.03 ± 0.064 | 
COc1ccc2c3c([C@@H](CO)N(C[C@]33CN(C3)C(=O)Cc3ccncc3)C(=O)Nc3ccc(F)cc3)n(C)c2c1 | 0.974 ± 0.085 | 
CCN(C[C@H]1N[C@H](CO)[C@@H]1c1ccccc1)C(=O)c1ccncc1 | 1 ± 0.019 | 
O=C(C1CCOCC1)N1[C@H](CO)[C@@H](c2ccccc2)C12CN(Cc1cccc(Cl)c1)C2 | 1.1 ± 0.062 | 
C[C@H](CO)N1C[C@H](C)[C@H](CN(C)C(=O)Nc2cccc(C(F)(F)F)c2)OCc2cn(nn2)CCCC1=O | 1.01 ± 0.036 | 
Cc1noc(C)c1NC(=O)Nc1ccc2c(c1)C(=O)N(C)[C@H]1CC[C@H](CC(=O)Nc3ccc4c(c3)CCCC4)O[C@@H]1CO2 | 1.086 ± 0.0014 | 
C[C@H]1CN([C@@H](C)CO)C(=O)c2ccccc2-c2ccccc2CO[C@@H]1CN(C)Cc1ccccc1C(F)(F)F | 0.843 ± 0.028 | 
COc1ccc(NC(=O)N(C)C[C@H]2Oc3c(NC(=O)CCCCCC(=O)Nc4ccccc4N)cccc3C(=O)N([C@@H](C)CO)C[C@@H]2C)cc1 | 0.991 ± 0.081 | 

SMILES | viability index [1] | viability index [2]
CNC[C@H]1Oc2c(NS(=O)(=O)c3ccc(Cl)cc3)cccc2C(=O)N([C@@H](C)CO)C[C@H]1C | 1.01 ± 0.034 | 
CN(C)C(=O)c1cccc(-c2ccc3c(c2)[C@H]2[C@H](CCN2C(=O)Cc2ccccc2)[C@H](CO)N3)c1 | 1.03 ± 0.03 | 
O=C(Nc1ccc(F)cc1)N1CC(=O)N2[C@@H](CO)[C@H](c3ccc(C#Cc4cccnc4)cc3)[C@@H]2C1 | 1.11 ± 0.058 | 
COc1ccc(C#Cc2cccc(-c3nc(C(=O)NCc4ccc5c(c4)OCO5)cc4c3[C@@H](CCO)N(S(=O)C(C)(C)C)C4)c2)cc1OC (some centres undefined) | 0.9061 ± 0.0023 | 
COc1ccc2c3c([nH]c2c1)[C@@H](CO)N(C[C@]31CCN(CC1)C(=O)Nc1ccc(F)cc1F)C(C)=O | 1.07 ± 0.056 | 
Cc1noc(C)c1S(=O)(=O)Nc1ccc2c(c1)C(=O)N([C@@H](C)CO)C[C@H](C)[C@H](CN(C)Cc1ccc(C(=O)O)cc1)OCCCC[C@H](C)O2 | 1.14 ± 0.051 | 
COCC#Cc1ccc([C@@H]2[C@@H](CO)N3C(=O)CN(C(=O)c4ccncc4)C[C@H]23)cc1 | 1.12 ± 0.087 | 
COCC(=O)Nc1ccc2c(c1)C(=O)N(C)C[C@@H](OC)[C@H](C)CN(CCc1ccccc1)[C@H](C)CO2 | 1.05 ± 0.042 | 
COc1ccc2c3c([C@H](CO)N(C[C@]33CCN(CC3)C(=O)Nc3ccc(F)cc3F)C(=O)Nc3ccc(F)cc3)n(C)c2c1 | 1.04 ± 0.029 | 
O=C(c1ccc2c(c1)OCO2)N1C[C@@H]2N[C@H](C1)[C@H]2c1ccc(/C=C/c2ccccc2)cc1 | 1.05 ± 0.017 | 
COc1ccc(S(=O)(=O)Nc2ccc3c(c2)C(=O)N([C@H](C)CO)C[C@H](C)[C@@H](CN(C)S(=O)(=O)c2ccc(Cl)cc2)OCCCC[C@@H](C)O3)cc1 | 1.02 ± 0.05 | 
O=C(c1ccccc1F)N1CC(=O)N2[C@H](C1)[C@@H](c1ccc(-c3cccnc3)cc1)[C@@H]2CO |  | 0.866 ± 0.049
C[C@H]1CN([C@@H](C)CO)C(=O)c2c(c3ccccc3n2C)-c2ccccc2CO[C@H]1CN(C)C | 1.04 ± 0.052 | 
C/C=C/c1ccc2c(c1)O[C@H](CN(C)C(=O)Nc1ccc(OC)cc1)[C@H](C)CN([C@@H](C)CO)S2(=O)=O | 0.988 ± 0.013 | 
COc1ccc2c(c1)n(C)c1[C@H](CO)N(C[C@]3(CCN(C)CC3)c21)C(=O)c1ccc(F)cc1 | 1.05 ± 0.018 | 
O=C(C[C@@H]1CC[C@H]2NC[C@H](O)COC[C@@H]2O1)Nc1nccs1 | 1.04 ± 0.068 | 
N#C[C@H]1[C@H](c2ccccc2C2=CCCCC2)[C@H](CO)N1S(=O)(=O)c1ccccc1 | 1.14 ± 0.019 | 
N#C[C@@H]1[C@H](c2ccccc2-c2cccc(F)c2)[C@H](CO)N1C(=O)CN1CCOCC1 | 1.15 ± 0.068 | 
N#C[C@H]1[C@@H](c2ccccc2-c2ccccc2F)[C@@H](CO)N1C(=O)c1cccc(F)c1 | 1.16 ± 0.25 | 
Cc1ccc(S(=O)(=O)Nc2ccc3c(c2)C(=O)N([C@@H](C)CO)C[C@@H](C)[C@@H](CN(C)Cc2ccc(C(F)(F)F)cc2)O3)cc1 | 1.04 ± 0.07 | 
O=C(C[C@H]1CC[C@@H]2NC[C@H](O)COC[C@H]2O1)Nc1ccc(-c2ccccc2)cc1 | 1.0439 ± 3.9e-05 | 
Cc1ccccc1-c1ccc2c(c1)O[C@@H](CN(C)C(=O)Nc1ccc(C(F)(F)F)cc1)[C@@H](C)CN([C@@H](C)CO)S2(=O)=O | 0.838 ± 0.12 | 

SMILES | viability index [1] | viability index [2]
COc1ccc2c3c([C@@H](CO)N(Cc4ccccc4Cl)C[C@]33CCN(CC3)C(=O)CC3CC3)n(C)c2c1 | 0.939 ± 0.025 | 
C[C@H]1CCCCO[C@H](CN(C)C(=O)Nc2cccc3ccccc23)[C@@H](C)CN([C@@H](C)CO)C(=O)c2cc(NC(=O)CCC(F)(F)F)ccc2O1 | 0.993 ± 0.057 | 
C[C@@H]1CN([C@@H](C)CO)C(=O)c2cccc(NC(=O)c3nc4ccccc4s3)c2O[C@H]1CN(C)C(=O)Nc1ccc(C(F)(F)F)cc1 |  | 0.811 ± 0.058
COc1cccc(S(=O)(=O)N2CCCCN3[C@H](CO)[C@@H](c4ccc(C#CCC(C)C)cc4)[C@@H]3C2)c1 | 0.941 ± 0.042 | 
N#Cc1ccc(-c2ccc([C@@H]3[C@@H]4CN(C(=O)Nc5ccc6c(c5)OCO6)C[C@H]3N4)cc2)cc1 | 0.56 ± 0.15 | 
OC[C@@H]1[C@H](c2ccc(C3=CCCC3)cc2)[C@H]2CN(Cc3ccncc3)CCCCN12 | 1.05 ± 0.068 | 
N#C[C@@H]1[C@H](c2ccc(-c3cccc(F)c3)cc2)[C@H](CO)N1C(=O)NC1CCCC1 | 0.743 ± 0.059 | 
O=C(Nc1cc(F)ccc1F)N1CCCCN2[C@H](CO)[C@H](c3ccc(C4=CCCCC4)cc3)[C@H]2C1 | 0.686 ± 0.018 | 
CO[C@H](CN(C)Cc1ccc2c(c1)OCO2)[C@H](C)CN(C(=O)c1ccccc1)[C@@H](C)CO | 1.067 ± 0.0074 | 
COCC(=O)Nc1ccc2c(c1)C(=O)N(C)[C@@H]1CC[C@H](CC(=O)N3CCc4ccccc4C3)O[C@@H]1CO2 | 1.0023 ± 0.00098 | 
O=C(c1ccccn1)N1CC2(C1)[C@@H](c1ccccc1)[C@@H](CO)N2C(=O)C1CCCCC1 | 1.041 ± 0.0089 | 
CCCNC(=O)N1[C@H](CO)[C@H](c2ccc(C#Cc3cccc(F)c3)cc2)[C@@H]1C#N | 1.09 ± 0.027 | 
COc1ccc2c3c([nH]c2c1)[C@@H](CO)N(C[C@]31CN(C1)C(=O)Cc1cccnc1)S(C)(=O)=O | 1.06 ± 0.048 | 
C[C@H]1CN([C@@H](C)CO)C(=O)c2cccc(NC(=O)C3CCOCC3)c2O[C@@H]1CN(C)C(=O)Nc1cccc2ccccc12 | 1.03 ± 0.11 | 
C[C@@H]1CN([C@@H](C)CO)C(=O)c2ccccc2-c2ccccc2CO[C@H]1CN(C)Cc1ccccc1C(F)(F)F | 0.883 ± 0.044 | 
O=C(C[C@@H]1CC[C@H]2NC[C@@H](O)COC[C@@H]2O1)Nc1ccc(-c2ccccc2)cc1 | 0.826 ± 0.077 | 
O=C(NCC[C@@H]1CC[C@@H](NS(=O)(=O)Cc2ccccc2)[C@@H](CO)O1)C1CCCCC1 | 0.968 ± 0.15 | 
Cc1ccc(S(=O)(=O)N[C@H]2CC[C@@H](CC(=O)NCc3ccncn3)O[C@@H]2CO)cc1 | 1.01 ± 0.11 | 
COc1ccc(S(=O)(=O)Nc2ccc3c(c2)CC(=O)N([C@@H](C)CO)C[C@H](C)[C@@H](CN(C)Cc2ccc(C(=O)Nc4ccccc4N)cc2)O3)cc1 | 0.872 ± 0.11 | 
CC(C)C(=O)Nc1ccc2c(c1)C(=O)N(C)[C@H]1CC[C@@H](CC(=O)NCCc3ccccc3)O[C@@H]1CO2 | 1.03 ± 0.06 | 
